Measurements as given in article PMC5540273 (PLoS ONE, 2017).

Columns and labels:
Details in all cases: concentration: 1 μM, replicates: in singlicate; n = 1
HIPK2 = test system: HIPK2
HIPK3 = test system: HIPK3
HIPK4 = test system: HIPK4
HPK1 = test system: HPK1
HUNK = test system: HUNK
ICK = test system: ICK
IGF1R = test system: IGF1R
IKK-alpha = test system: T1, IKK-alpha
T1 construct: gene CHUK

IKK-beta = test system: T2, IKK-beta
T2 construct: gene IKBKB

IKK-epsilon = test system: T3, IKK-epsilon
T3 construct: gene IKBKE

INSRR = test system: INSRR
INSR = test system: INSR
IRAK1 = test system: IRAK1
IRAK3 = test system: IRAK3
IRAK4 = test system: IRAK4
ITK = test system: ITK
[1] = test system: JAK1(JH1domain-catalytic)
[2] = test system: JAK1(JH2domain-pseudokinase)
[3] = test system: JAK2(JH1domain-catalytic)
[4] = test system: JAK3(JH1domain-catalytic)
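Also: KINOMEscan kinase panel screen.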

| SMILES | %Inh (HIPK2) | %Inh (HIPK3) | %Inh (HIPK4) | %Inh (HPK1) | %Inh (HUNK) | %Inh (ICK) | %Inh (IGF1R) | %Inh (IKK-alpha) | %Inh (IKK-beta) | %Inh (IKK-epsilon) | %Inh (INSRR) | %Inh (INSR) | %Inh (IRAK1) | %Inh (IRAK3) | %Inh (IRAK4) | %Inh (ITK) | %Inh [1] | %Inh [2] | %Inh [3] | %Inh [4] |
| --- | --- | --- | --- | --- | --- | --- | --- | --- | --- | --- | --- | --- | --- | --- | --- | --- | --- | --- | --- | --- |
| Cl.O=S(=O)(c1cccc(F)c1)c1ccc(Nc2ncnc3cc(Br)sc23)cc1Cl [GSK306886] | 0% | 23% | 0% | 29% | 57% | 0% | 0% | 0% | 41% | 0% | 0% | 13% | 32% | 0% | 0% | 0% | 15% | 0% | 2% | 0% |
| Fc1cccc(COc2ccc(Nc3ncnc4sc(-c5ccc[nH]5)cc34)cc2Cl)c1 [GW707818] | 0% | 1% | 0% | 39% | 10% | 0% | 0% | 0% | 0% | 0% | 0% | 13% | 20% | 0% | 0% | 0% | 18% | 4% | 100% | 0% |
| COc1cc2c(Nc3cccc(NC(=O)c4ccccc4)c3)ncnc2cc1OCCCN1CCOCC1 [GSK223810] | 0% | 0% | 7% | 55% | 0% | 0% | 0% | 0% | 0% | 19% | 7% | 10% | 0% | 41% | 0% | 9% | 0% | 0% | 4% | 0% |
| Cl.c1ccc(Cn2ccc3cc(Nc4ncnc5ccccc45)ccc32)cc1 [GW275568] | 0% | 9% | 0% | 31% | 3% | 0% | 0% | 0% | 0% | 24% | 0% | 12% | 0% | 0% | 0% | 12% | 18% | 10% | 100% | 0% |
| Cl.Cl.c1ccc(-c2cc3ccncc3cc2OC2CCNCC2)cc1 [GSK1122999] | 0% | 20% | 0% | 51% | 27% | 0% | 0% | 72% | 98.7% | 9% | 0% | 0% | 56% | 24% | 1% | 11% | 22% | 0% | 8% | 0% |
| Cc1ccc(O)cc1Nc1cc(C(F)(F)F)nc2ccc(-c3ccncc3)cc12 [GW630823] | 0% | 0% | 9% | 0% | 3% | 0% | 5% | 0% | 0% | 0% | 0% | 0% | 0% | 56% | 0% | 19% | 0% | 0% | 0% | 0% |
| CSc1ccc(NC2=C(c3ccccc3Cl)C(=O)NC2=O)cc1 [SB-342411] | 0% | 31% | 0% | 0% | 0% | 40% | 6% | 0% | 0% | 44% | 0% | 0% | 0% | 0% | 19% | 4% | 0% | 0% | 0% | 48% |
